An excerpt weighted towards active compounds, which were near 3.2% of everything screened.
VDR inhibitor – vitamin D3 receptor (human) inhibition | P11473 | VDR-SRC2-3 peptide fluorescence polarization, 2 h | Potency, µM, without a hit: max response, negative = inhibition, hits mostly inhibitors | 400,000 compounds, 0.93% hits | AID 504847; also: potency is read from the fitted curve at half-maximal effect
Target sequence (P11473 whole entry, looked up): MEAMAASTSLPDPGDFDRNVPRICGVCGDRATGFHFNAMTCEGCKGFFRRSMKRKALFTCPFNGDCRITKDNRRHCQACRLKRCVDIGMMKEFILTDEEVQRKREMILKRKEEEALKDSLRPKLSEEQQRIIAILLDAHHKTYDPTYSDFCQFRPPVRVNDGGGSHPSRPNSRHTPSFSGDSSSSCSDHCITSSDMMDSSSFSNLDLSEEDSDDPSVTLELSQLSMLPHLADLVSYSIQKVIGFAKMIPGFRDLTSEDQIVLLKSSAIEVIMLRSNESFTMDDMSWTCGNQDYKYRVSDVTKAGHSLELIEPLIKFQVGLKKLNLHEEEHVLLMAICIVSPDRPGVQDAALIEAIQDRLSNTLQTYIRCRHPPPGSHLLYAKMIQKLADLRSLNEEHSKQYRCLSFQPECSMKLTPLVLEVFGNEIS
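Fluorescence polarization assay measuring small-molecule disruption of VDR binding to the coregulator peptide SRC2-3. Compounds were pin-transferred (23 nl) into the reagent mix and incubated 2 h at room temperature before reading.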
USP2a inh – inhibitors of human ubiquitin-specific protease USP2a; USP2 core, Ub-CHOP2 coupled fluorogenic reporter, 485/531; 330,000 compounds, 0.01% hits; O75604; AID 463254; Potency, µM (titrated, usually from 38.3 µM), without a hit: at the highest dose activity change, negative = inhibition, hits mostly inhibitors;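 also: potency is read from the fitted curve at half-maximal effect; plate controls were DMSO wells for no effect and full inhibition by NEM control for full effect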
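Deubiquitinase activity read as fluorescence (485/531 nm) after Ub-CHOP2 cleavage activates the enterokinase reporter on its substrate; USP2 core 10nM, Ub-CHOP2 and substrate 25nM each, 30min compound preincubation then 60min RT; data normalized to NEM, curves fitted.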
USP1-UAF1 inh – inhibitors of human USP1/UAF1 deubiquitinase; O94782; recombinant USP1/UAF1, Ub-Rhodamine cleavage fluorescence; Potency, µM (top dose mostly 57.1 µM), for inactives: top-dose activity change, negative = inhibition, hits mostly inhibitors; 390,000 compounds, 0.23% hits; AID 743255; also: potency is read from the fitted curve at half-maximal effect; nearly all actives have a fitted effect of over 60% in size
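USP1/UAF1 complex at 1 nM was preincubated with compound for 15 min at room temperature, then Ub-Rho substrate (150nM final) was added. Fluorescence (480/540 nm) was read kinetically, 6 reads every 60 seconds.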
Coupling enz – coupling enzyme interference in Giardia aldolase counter-screen; AID 2472; coupling enzyme system counterscreen, AmpLite Red fluorescence; activity change, negative = inhibition, % at 58.2 µM, hits read low; 290,000 compounds, 0.67% hits; in the data active = activity change below about -30%
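Coupling enzymes only (glyceraldehyde-3-phosphate) + compound, at 57.5 uM final, 10 min RT; add substrate/coupling/AmpLite Red mix, 20 min RT; fluorescence ex 525/em 598 nm. Actives flag coupling-system interference.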
GALK inh – galactokinase (human) inhibition; Potency, µM (top dose mostly 57.5 µM), for the others: at the top dose activity change, negative = inhibition, actives largely listed as inhibitors; 270,000 compounds, 0.007% hits; Purified GALK, Kinase-Glo residual ATP luminescence; P51570; also: potency is read from the fitted curve at half-maximal effect
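ATP-depletion format; final 35 uM ATP, 100 uM D-galactose, 5 nM enzyme; pH 8.0 HEPES/Mg2+ buffer; 60 min RT; luminescence read 10 min after detection reagent.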
PLK1 PBD block – blocks phosphopeptide binding to human PLK1 polo-box domain | Potency, µM, for the others: max response, negative = inhibition, hits mostly inhibitors | AID 720504 | 360,000 compounds, 2.8% hits | P53350 | Plk1 PBD binding of FITC phosphopeptide, fluorescence polarization; also: potency is read from the fitted curve at half-maximal effect; series mostly up to about 57 µM; nearly all actives have a fitted effect of over 65% in size
TbPYK inh – confirmation of Trypanosoma brucei pyruvate kinase inhibitors; recombinant TbPYK, Kinase-Glo ATP luminescence; 890 compounds, 67% hits; Potency, µM (doses to about 76.9 µM), for inactives: at the top dose activity change, negative = inhibition, most hits filed as inhibitors; shares compounds with PLK1 PBD block; also: potency is read from the fitted curve at half-maximal effect; nearly all actives have a fitted effect of over 70% in size
TbPYK orthogonal – orthogonal confirmation of Trypanosoma brucei pyruvate kinase inhibitors; 890 compounds, 62% hits; recombinant TbPYK, ADP-Glo luminescence, 60 min; shares compounds with PLK1 PBD block; Potency, µM (series often up to 76.9 µM), for inactives: at the highest dose activity change, negative = inhibition, actives largely listed as inhibitors; also: potency is read from the fitted curve at half-maximal effect; nearly all actives have a fitted effect of over 75% in size
* hit, by the source's call; ? = inconclusive; nt = no result shown. Unless noted, calls follow the shape of the dose curve; as a rule, active = well fitted curve in the direction sought with a large enough effect; inconclusive = small, poorly fitted or top-dose-only effect, or another doubt; inactive = no such curve, though single readings can be large; an effect the other way counts as inactive or inconclusive. Unless noted, % is scaled to controls: 0 for no effect and ±100 for the full control effect.

SMILES	VDR inhibitor	USP2a inh	USP1-UAF1 inh	Coupling enz	GALK inh	PLK1 PBD block	TbPYK inh	TbPYK orthogonal
CCn1cc(C(=O)OCC(=O)c2cc(C)n(-c3ccccc3)c2C)c(=O)c2ccc(C)nc21	-6%	0%	-13%	14	2%	-9%	nt	nt
CC(=O)N1Cc2ccccc2C(C)CC12CCCCC2 (stereo unspecified)	-16%	-1%	-11%	-5	1%	-9%	nt	nt
CCOC(=O)c1c(NC(=S)Nc2ccccc2)sc2c1CC(C)(C)SC2	0%	0%	-15%	1	3%	?	nt	nt
CCOc1cc(/C=C2\SC(=N)N(c3nccs3)C2=O)ccc1OCCN1CCOCC1	-5%	3%	-19%	-1	nt	-10%	?	?
CC(=O)OCCNc1cc(N2CCN(C)CC2)c2noc3c2c1C(=O)c1ccccc1-3	?	21%	?	-26	1%	20%	10µM*	?
CC1CCN(S(=O)(=O)c2ccc(C(=O)NCc3cccnc3)cc2)CC1	2%	0%	-15%	0	1%	-2%	nt	nt
O=C(CN1CCN(c2ccc(O)cc2)CC1)Nc1ccc2c(c1)OCCO2	-18%	2%	-28%	-26	4%	10%	22µM*	32µM*
O=c1cc(NCc2ccccc2)[nH]c(=O)[nH]1	-2%	nt	-7%	nt	nt	5%	?	?
O=C1c2ccccc2C(=O)N1c1ccccc1	-9%	nt	-13%	nt	nt	-2%	nt	nt
CC(C)(C)c1ccc(/C=C2/SC(N3CCCC3)=NC2=O)cc1	3%	-7%	-2%	0	0%	-15%	nt	nt
N#Cc1cc2c(nc1SCc1cccnc1)CCCC2	2%	1%	-5%	9	-2%	27µM*	4µM*	6.3µM*
O=C(O)c1ccc(CSc2nnc(-c3cccnc3)n2-c2ccc(Br)cc2)cc1	17%	-2%	1%	8	-2%	-14%	2.5µM*	3.5µM*
CCNc1nc(Oc2ccc(=O)[nH]n2)nc(SC)n1	-6%	0%	-8%	-1	-3%	-4%	nt	nt
Cn1sc(NC(=O)c2cccc(Cl)c2)nc1=O	16%	0%	-22%	-7	-1%	0%	nt	nt
O=C1OC(Nc2ccc3c(c2)OCO3)c2ccccc21 (stereo unspecified)	-8%	2%	-6%	-3	5%	-15%	0.5µM*	13µM*
O=C(CCN1CCC(c2ccccc2)C1)c1ccccc1 (stereo unspecified)	-12%	0%	-16%	-1	1%	?	nt	nt
CCN1CCN(C(=O)Cn2ncc3c([nH]c4ccccc43)c2=O)CC1	-7%	1%	-15%	nt	-4%	-10%	nt	nt
c1coc(-c2nc3ccccc3nc2-c2ccco2)c1	?	1%	-17%	-38*	4%	?	14µM*	18µM*
CN(C)c1ccc(C(c2ccc(N(C)C)cc2)C(O)c2ccccc2)cc1 (stereo unspecified)	22%	nt	-22%	nt	nt	2%	2.8µM*	?
Oc1ccccc1/C=N/n1c2ccccc2c2ccccc21	-4%	0%	-23%	2	3%	-2%	nt	nt
CC(=O)Nc1ccc(NC(=O)CSc2nc3nc(-c4cccs4)cc(C(F)(F)F)c3c(=O)[nH]2)cc1	-13%	8%	-13%	10	-1%	?	nt	nt
CC1c2ccccc2SC(CCCN(C)C)c2ccccc21 (stereo unspecified)	-4%	2%	-16%	-10	nt	4%	nt	nt

Bioassay records deposited in PubChem by National Center for Advancing Translational Sciences (NCATS).
